Several values for one entry are separate records, joined by “and”; a condition that tells them apart may be missing. Equal values may be shown once. Some compounds were tested as several samples or in several runs, with calls that do not always agree. Activity calls are given as the source filed them. The calls were made as follows: active = hit-call score of the fitted dose curve at least 0.9, where 1 is the maximum; inactive = score below 0.9.
Assay: ATG_TCF_b_cat_CIS: Attagene CIS-FACTORIAL HepG2 Assay for human T-Cell-Factor with beta-catenin (TCF/b-cat) (AID 2282965)
Conditions: HepG2 TCF/beta-catenin cis-reporter transcription, actives raise or lower the signal
Procedure: ATG_CIS is a cell-based, multiplexed-readout assay that uses HepG2, a human liver cell line, with measurements taken at 24 hours after chemical dosing in a 24-well plate.ATG_TCF_b_cat_CIS is one of 52 assay component(s) measured or calculated from the ATG_CIS assay. It is designed to make measurements of mRNA induction, a form of inducible reporter, as detected with fluorescence intensity signals by Reverse transcription polymerase chain reaction (RT-PCR) and Capillary electrophoresis technology.Data from the assay component ATG_TCF_b_cat_CIS was analyzed into 1 assay endpoint. This assay endpoint, ATG_TCF_b_cat_CIS, was analyzed with bidirectional fitting relative to DMSO as the negative control and baseline of activity. Using a type of inducible reporter, measures of mRNA for gain or loss-of-signal activity can be used to understand the reporter gene at the transcription factor-level as they relate to the gene TCF7 and TCF7L2 and LEF1 and TCF7L1. Furthermore, this assay endpoint can be referred to as a primary readout, because this assay has produced multiple assay endpoints where this one serves a reporter gene function. To generalize the intended target to other relatable targets, this assay endpoint is annotated to the dna binding intended target family, where the subfamily is HMG box protein.
Human liver HepG2 cells are transiently transfected with multiple reporter transcription units (MRTUs) in 6-well plates using FuGene 6 reagent (Roche; 3 ml FuGene/1 mg DNA). The MRTU constructs are regulated by a cis-regulating element (promoter). […] A major difference between the CIS and TRANS system is that in CIS activities of endogenous TFs are measured, whereas the TRANS assay evaluates changes in activities of exogenous, chimeric NR-Gal4 proteins. […] At the end of 24 hour incubation, total RNA was isolated using TriZol reagent (Invitrogen). The isolated RNA is then reverse-transcribed using oligo(dT) primer and Mo-MLV reverse transcriptase (Invitrogen) with DNAse I (Ambion) treatment for 30 min. The one-tenth of the produced cDNA was amplified by PCR using Taq DNA polymerase (Invitrogen) and two reporter sequence-specific primers. The PCR products were fluorescently labeled by primer extension with 6-arboxyfluorescein (6-FAM) 5'-labeled reporter sequence-specific primer (2 min at 95 C, 20 s at 68 C and 10 min at 72 C) and these products were digested with 5U of HpaI (New England Biolabs) for 2h at 37 C. The fragments were purified using Qiaquick PCR columns (Qiagen), analyzed on an ABI 3130xL genetic analyzer (Applied Biosystems) with peak positions identified by using a set of X-rhodamine (ROX)-labeled MapMarker1000 molecular weight standards (BioVentures). The raw capillary electrophoresis data was processed using Attagraph software (Attagene).

Row | Compound | outcome | AC50
1 | Cc1ccc(C(C)C)cc1 | inactive | –
2 | CO[C@H]1/C=C/O[C@@]2(C)Oc3c(C)c(O)c4c(O)c(c(/C=N/N5CCN(C)CC5)c(O)c4c3C2=O)NC(=O)/C(C)=C\C=C\[C@H](C)[C@H](O)[C@@H](C)[C@@H](O)[C@@H](C)[C@H](OC(C)=O)[C@@H]1C | inactive | –
3 | CN(C)C(=O)C1(N2CCCCC2)CCN(CC[C@@]2(c3ccc(Cl)c(Cl)c3)CN(C(=O)c3ccccc3)CCO2)CC1 | – | 0.98 µM (active)
4 | CC/C(=C(/CC)c1ccc(O)cc1)c1ccc(O)cc1 | inactive | 11.1 µM (active) and 16.2 µM (active) and 5.89 µM (active)
5 | C[C@]12CC[C@@H]3c4ccc(O)cc4CC[C@H]3[C@@H]1CC[C@H]2O | inactive | 27.3 µM (active)
6 | COc1cccc([C@H](O)C2CCN(CCc3ccc(F)cc3)CC2)c1OC | – | 100 µM (active)
7 | c1ccc(C[n+]2cccc3ccccc32)cc1 | inactive | –
8 | O=C(O)Cc1cc(I)c(Oc2ccc(O)c(I)c2)c(I)c1 | inactive | 51.2 µM (active)
9 | Cc1occc1C(=O)Nc1ccc(C(=O)N2CCC(F)(F)/C(=C\C(=O)N3CCC(N4CCCCC4)CC3)c3ccccc32)cc1 | – | 26.5 µM (active)
10 | CC1=CC(=O)/C(=C(/C)O)C(=O)O1 | inactive | –
11 | CC(O)CC(C)(C)O (stereo not given) | inactive | –
12 | CCCCCCCCCCCO | inactive | –
13 | CCCCCCCCN(C)CCCCCCCC | inactive | –
14 | CCCOC(=O)c1cc(O)c(O)c(O)c1 | inactive | –
15 | Cc1cn([C@H]2C[C@H](N=[N+]=[N-])[C@@H](CO)O2)c(=O)[nH]c1=O | inactive | –
16 | O=c1c(-c2ccc(O)cc2)coc2cc(O)cc(O)c12 | inactive | –
17 | O=c1ccc2ccccc2o1 | inactive | –
18 | CC1(C)NC(=O)N(c2ccc([N+](=O)[O-])c(C(F)(F)F)c2)C1=O | inactive | –

Row | Compound | outcome | AC50
19 | COCC(C)OCC(C)OCC(C)O (stereo not given) | inactive | –
20 | CN1C(=O)N(c2ccccc2Br)Cc2cnc(Nc3ccc4c(c3)OCC(CO)O4)nc21 (stereo not given) | – | 0.116 µM (active)
21 | CCCCOC(=O)c1ccc(O)cc1 | inactive | 100 µM (active)
22 | Oc1ccc2ccccc2c1 | – | 77.3 µM (active) and 100 µM (active)
23 | O=C(OCCCCCCOC(=O)c1ccccc1)c1ccccc1 | inactive | –
24 | O=CCCCC=O | – | 71.9 µM (active) and 100 µM (active)
25 | CC(C)(c1cc(Br)c(O)c(Br)c1)c1cc(Br)c(O)c(Br)c1 | – | 42.6 µM (active) and 22.7 µM (active)
26 | O=C(O)c1ccccc1C(=O)OCc1ccccc1 | inactive | –
27 | Cc1c2ccccc2c(C)c2c1ccc1ccccc12 | – | 53.4 µM (active)
28 | Cc1cc2c(cc1C(F)(F)F)N(C(=O)Nc1ccc(Oc3cccnc3C)nc1)CC2 | inactive | –
29 | CCCCCc1ccc(N)cc1 | inactive | 8.92 µM (active) and 6.2 µM (active) and 19.5 µM (active)
30 | Cc1cccc2ccccc12 | inactive | –
31 | CN(C)c1ccc(C(=C2C=CC(=[N+](C)C)C=C2)c2ccc(N(C)C)cc2)cc1 | – | 2.96 µM (active)
32 | CCCCCCCCOC(=O)c1cc(O)c(O)c(O)c1 | inactive | –
33 | Cc1ccc2oc(CN(Cc3ccccc3)C(=O)Nc3c(F)cc(F)cc3F)c(-c3ccc(Cl)cc3)c2c1 | inactive | –
34 | CC(C)(O)c1ccc(CNC(=O)c2cccnc2Oc2ccc3nonc3c2)cc1 | inactive | –
35 | CCCCCCCCOc1ccc(C(=O)c2ccccc2)c(O)c1 | inactive | –

Reference: PubChem BioAssay (EPA / NIEHS)
